Screening data as filed in PubChem BioAssay.
3T3 cytotox = cytotoxic compounds in NIH 3T3 cells; NIH 3T3 viability, CellTiter-Glo ATP luminescence, 48-72 h; 94,000 compounds, 4.3% hits; AID 1345082; Potency, µM (series often up to 96.7 µM), usual class: inhibitors; note: nearly all actives have a fitted effect of over 55% in size
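Luminescent ATP readout (CellTiter-Glo, 10 min RT) after 48 or 72 hr compound exposure of NIH 3T3 cells seeded at 400 cells/well in 1536-well format; quantitative HTS.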
HEK cytotox = HEK 293 cell cytotoxicity | HEK 293 viability, ATP luminescence (CellTiter-Glo), 48-72 h | Potency, µM (doses to about 115 µM), hits mostly inhibitors | 94,000 compounds, 6.6% hits; note: nearly all actives have a fitted effect of over 60% in size
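Cells seeded first (HEK 293, 250 cells/well), then compound added by pintool. Incubation ran 48 or 72 hr at 37 degree Celsius. CellTiter-Glo was added and luminescence imaged after 10 min at room temperature.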
NPR1 antag = blocks ANP-stimulated signaling of human Npr1 receptor | P16066 | HEK293 hNpr1 GloSensor cGMP, ANP-stimulated luminescence | Potency, µM (titrated, usually from 46.3 µM), actives largely listed as inhibitors | 76,000 compounds, 1.6% hits; calls by dose curve; note: nearly all actives have a fitted effect of over 60% in size
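HEK293 cells stably expressing human Npr1 and cGMP GloSensor pGS-40F, loaded 2 h with 2% GloSensor reagent, given compound 30 min at room temperature. Luminescence read before and 20 min after 0.1 nM hNppA.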
FLuc inh = inhibitors of firefly (Photinus pyralis) luciferase. P08659. purified P. pyralis luciferase, luminescence, biochemical. Potency, µM (series often up to 115 µM), actives largely listed as inhibitors. 76,000 compounds, 2.5% hits; note: nearly all actives have a fitted effect of over 65% in size
Target sequence (P08659 whole entry, looked up): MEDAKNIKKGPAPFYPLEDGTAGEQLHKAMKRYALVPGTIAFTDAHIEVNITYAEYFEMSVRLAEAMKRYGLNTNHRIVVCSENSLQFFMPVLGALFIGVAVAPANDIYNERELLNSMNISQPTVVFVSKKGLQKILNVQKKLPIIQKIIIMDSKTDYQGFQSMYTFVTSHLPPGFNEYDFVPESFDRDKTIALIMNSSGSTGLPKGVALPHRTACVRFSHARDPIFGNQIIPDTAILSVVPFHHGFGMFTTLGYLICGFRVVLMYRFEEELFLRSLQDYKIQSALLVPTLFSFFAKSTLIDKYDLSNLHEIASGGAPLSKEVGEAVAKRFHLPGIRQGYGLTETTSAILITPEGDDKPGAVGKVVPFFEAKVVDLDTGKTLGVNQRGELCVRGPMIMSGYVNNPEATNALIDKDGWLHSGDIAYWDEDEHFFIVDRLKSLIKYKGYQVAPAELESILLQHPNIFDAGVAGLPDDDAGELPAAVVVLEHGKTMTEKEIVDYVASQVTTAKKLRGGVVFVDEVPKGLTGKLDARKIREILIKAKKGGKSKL
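Luminescence read by CCD imager after adding enzyme (10nM final) to wells holding compound, titrated in qHTS. Substrates 10uM each D-luciferin and ATP; buffer 50mM Tris acetate pH 7.5, 10mM Mg acetate, Tween-20, BSA.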
Hits are given with their value. A selection: hits, their analogues and other compounds. The true share with any hit is near 11%. Unless noted, calls come from the whole dose curve; as a rule, active = well fitted curve in the direction sought with a large enough effect; inconclusive = small, poorly fitted or top-dose-only effect, or another doubt; inactive = no such curve, though single readings can be large; an effect the other way counts as inactive or inconclusive.

Screening COCCN1CCNc2cc(-c3cc(Cl)ccc3OC)ncc2C1 returned 3T3 cytotox inconclusive, HEK cytotox inconclusive, NPR1 antag inactive and FLuc inh inconclusive.
Screening O=C(C1CCCC1)N1CC2(CCCN(CC3CC3)C2)Cc2ccccc21 (stereo not drawn) returned 3T3 cytotox inactive and HEK cytotox inconclusive.
`COc1cccc(COC2CN(Cc3ccccn3)C(=O)CN(C(=O)C3=NN(C)C(=O)CC3)C2)c1` (stereo not drawn) gave 3T3 cytotox inactive, HEK cytotox inactive, NPR1 antag inactive and FLuc inh inactive.
COCCNc1ncccc1-c1noc([C@@H]2CCCN2Cc2ccccn2)n1 was read as 3T3 cytotox inconclusive, HEK cytotox 22.4µM, NPR1 antag inactive and FLuc inh inactive.
`Cc1nn(-c2ccccc2)c(Oc2ccc(F)cc2F)c1CCC(=O)NCC1CCCO1` (stereo not drawn) gave 3T3 cytotox inconclusive, HEK cytotox inconclusive, NPR1 antag inactive and FLuc inh inactive.
O=C(NCc1ccccc1Cn1cccn1)c1ccc2cccc(F)c2n1 was read as 3T3 cytotox inconclusive, HEK cytotox inconclusive, NPR1 antag inactive and FLuc inh inactive.
Screening COc1ccc(-n2nc3n(c2=O)CCN(Cc2cccnc2)C3)cc1 returned 3T3 cytotox inconclusive and HEK cytotox inactive.
Screening O=C1Nc2ccc(-c3ccccc3)cc2C(=O)N2CCN(C(=O)NC3CCCCC3)C[C@H]12 returned 3T3 cytotox inactive, HEK cytotox inconclusive, NPR1 antag inactive and FLuc inh inactive.
For CC1=C[C@@H](CN2CCC(C(N)=O)CC2)[C@H](C(C)C)C[C@H]1Cc1nnc(C(C)(C)C)o1 the results were 3T3 cytotox inconclusive, HEK cytotox inconclusive, NPR1 antag inactive and FLuc inh inactive.
For CC(C)C[C@@H]1N[C@H](C(=O)NC2CCC2)Cc2cn(Cc3nccn3C)c3cccc1c23 the results were 3T3 cytotox 79µM, HEK cytotox inconclusive, NPR1 antag inactive and FLuc inh inactive.
For O=C(NC1CCCN(c2ccnc3ccnn23)C1)c1cccc(Br)c1 (stereo not drawn) the results were 3T3 cytotox inconclusive and HEK cytotox 79µM.
For Cn1ccc(NC(=O)C2(C)CCc3cnc(Nc4ccccc4)nc32)n1 (stereo not drawn) the results were 3T3 cytotox inconclusive, HEK cytotox 100µM, NPR1 antag inactive and FLuc inh inactive.
`CCOc1cc(=O)n2c(c1C(=O)Nc1ccc3c(c1)OCCO3)CCCCC2` gave 3T3 cytotox inactive, HEK cytotox inactive, NPR1 antag inactive and FLuc inh 39.8µM.
For CC(C)(C)c1ccc(-n2ncc3c2CCCC3NC(=O)c2c[nH]c(=O)[nH]c2=O)cc1 (stereo not drawn) the results were 3T3 cytotox inconclusive, HEK cytotox 32µM, NPR1 antag 8.9µM and FLuc inh inconclusive.
Cc1cccc(-c2cccc(CN3CCC(NC(=O)C(C)(C)C)CC3)c2)c1 was read as 3T3 cytotox inconclusive and HEK cytotox 44.7µM.
Cc1ccc(C2Cn3nnc(C(=O)N4CCC(C(=O)NCc5cccc(F)c5)CC4)c3CO2)cc1 (stereo not drawn) was read as 3T3 cytotox inactive, HEK cytotox inactive, NPR1 antag inactive and FLuc inh 35µM.
For CCOc1ccc(C(=O)NC2CCCN(c3cc(-c4ccccc4)[nH]n3)C2)cc1 (stereo not drawn) the results were 3T3 cytotox inconclusive, HEK cytotox inconclusive, NPR1 antag inactive and FLuc inh inconclusive.
For COCC(=O)N[C@H]1C[C@@H](c2nc(-c3ccc(OC(F)(F)F)cc3)no2)N(C)C1 the results were 3T3 cytotox inconclusive, HEK cytotox inconclusive, NPR1 antag inactive and FLuc inh inconclusive.
COCCN[C@@H]1C[C@@H]2c3[nH]c4ccccc4c3C[C@@H](C(=O)OC)N2[C@H](c2cccc(OC)c2)C1 was read as 3T3 cytotox inconclusive, HEK cytotox 22µM, NPR1 antag inconclusive and FLuc inh inactive.
`CCOC(=O)N1CCC(Oc2cnc3c(ccn3-c3cncnc3)c2)CC1` gave 3T3 cytotox 10µM, HEK cytotox inactive, NPR1 antag inactive and FLuc inh inactive.
Screening O=C(CC(c1cccc([N+](=O)[O-])c1)c1c[nH]c2ccccc12)NCc1ccccc1 (stereo not drawn) returned 3T3 cytotox inconclusive, HEK cytotox inconclusive, NPR1 antag inactive and FLuc inh inactive.
CC(=O)N1CCC(N2C[C@@H]3OCC(=O)N(Cc4ccccn4)[C@@H]3C2)CC1 was read as 3T3 cytotox inactive, HEK cytotox inactive, NPR1 antag inactive and FLuc inh inactive.
COc1cc(CCC(=O)NC2CCc3nn(CC4CC4)c(=O)n3CC2)on1 (stereo not drawn) was read as 3T3 cytotox inactive, HEK cytotox inactive, NPR1 antag inactive and FLuc inh inactive.
For O=C(NCc1ccccn1)c1csc(N2CCN(c3ccccc3)CC2)n1 the results were 3T3 cytotox inconclusive, HEK cytotox 40µM, NPR1 antag inactive and FLuc inh inactive.
Screening O=C(c1[nH]nc2c1COc1ccccc1-2)N1CCC(Cc2nncn2CC2CC2)CC1 returned 3T3 cytotox 40µM, HEK cytotox inactive, NPR1 antag inactive and FLuc inh inactive.
Screening Cc1ccc(-c2cccc(CN3CCCC(N[S+](C)(=O)[O-])C3)c2)cc1Cl (stereo not drawn) returned 3T3 cytotox 28.2µM and HEK cytotox 22.4µM.
For CCNc1nccc(N2CCC(CC(=O)NCc3ccccc3F)CC2)n1 the results were 3T3 cytotox inconclusive, HEK cytotox 40µM, NPR1 antag inactive and FLuc inh inactive.
`CCOc1ccccc1NC(=O)N1C[C@@H](F)C[C@H]1C(=O)N1CCCCC1` gave 3T3 cytotox inconclusive, HEK cytotox inactive, NPR1 antag inactive and FLuc inh inactive.
`COc1ccc(-c2cc(N3CCCC(NC(=O)c4cccc(OC)c4OC)C3)n[nH]2)cc1` (stereo not drawn) gave 3T3 cytotox inconclusive, HEK cytotox inconclusive, NPR1 antag inactive and FLuc inh inconclusive.
O=C(CC1CCCC1)N1CC[C@@H]2COCCN(Cc3ccccc3)[C@@H]2C1 was read as 3T3 cytotox inactive, HEK cytotox 79µM, NPR1 antag inactive and FLuc inh inactive.
Cc1ccc(N2CCC(N[C@@H]3CC[C@@H](N)C3)CC2)cc1Cl was read as 3T3 cytotox 10µM, HEK cytotox 7.94µM, NPR1 antag inactive and FLuc inh inactive.
For CN(C)c1cccc(C(=O)NC2CCN(c3cc(-c4cccs4)[nH]n3)C2)c1 (stereo not drawn) the results were 3T3 cytotox inconclusive, HEK cytotox inconclusive, NPR1 antag inactive and FLuc inh 32µM.
For Cn1ccc(NC(=O)C2(C)CCCc3cnc(Nc4ccccc4)nc32)n1 (stereo not drawn) the results were 3T3 cytotox inconclusive, HEK cytotox inconclusive, NPR1 antag inactive and FLuc inh inactive.
For COc1ccccc1CNC[C@H]1Cn2cc(-c3ccccc3OC)nc2CO1 the results were 3T3 cytotox 79µM, HEK cytotox 112µM, NPR1 antag inactive and FLuc inh inactive.
Screening CCn1c(=O)c2ccnn2c2ccc(C(=O)NCCCOC(C)C)cc21 returned 3T3 cytotox inactive, HEK cytotox inconclusive, NPR1 antag inactive and FLuc inh inactive.
